# Laboratory results published in PubChem BioAssay.
# Molecular target: Calmodulin-1 (Homo sapiens) (UniProt P0DP23)
# Assay: CALM1 binders on microarrays, EGTA buffer, profiling panel, biochemical, small-molecule microarray, Cy5-labelled CALM1 (AID 1111);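 note: labelled calmodulin applied in Tris saline Tween buffer holding calcium plus EGTA and DTT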
# Details: Cy5-CALM1 binding fluorescence, higher = more signal
row,SMILES,composite z-score
1,COC(=O)[C@@]1(Cc2ccccc2N=[N+]=[N-])COC(c2ccc(OCCCO)cc2)=N1,0.238
2,CC(C)C(=C=CC[C@@H](O)c1ccccc1OCCO)C[C@@H](O)c1ccccn1,-0.178
3,O=C(O)[C@H]1C[C@H]2C(=O)NCC(=O)N2[C@H]1c1ccc(O)cc1,-0.559
4,C=CC[C@]1(C(=O)N2CCOCC2)N=C(c2ccc(OCCCO)cc2)O[C@H]1c1ccccc1,0.732
5,COc1cc(C(O)C2C=CC3C(=O)N(c4ccccc4)C(=O)C3N2Nc2ccc(C#N)cc2)cc(OC)c1OC (stereo not given),2.23
6,O=C1O[C@H](c2ccccc2)[C@H](c2ccccc2)N2[C@H]1[C@@H](C(=O)Nc1nc3ccccc3s1)[C@]1(C(=O)Nc3ccccc31)[C@H]2c1ccc(O)cc1,0.281
7,O=C1O[C@@H](c2ccccc2)[C@@H](c2ccccc2)N2[C@@H](c3ccc(O)cc3)[C@]3(C(=O)Nc4ccc(C#CC5(O)CCCCCC5)cc43)[C@@H](C(=O)N3CCCCCCC3)[C@H]12,2.6
8,O=C1C=CC(=O)[C@@H]2CC(COc3ccccc3)=C3[C@@H](CCc4ccccc4)OB(O)C[C@@H]3[C@H]12,-0.413
9,CCOC(=O)C1=CCC(C(C)(C)C)N(S(=O)(=O)c2ccc(C)cc2)C1 (stereo not given),0.898
10,CCOC(=O)C1=CCC(c2ccc([N+](=O)[O-])cc2)N(S(=O)(=O)c2ccc(C)cc2)C1 (stereo not given),0.279
11,NCCCCCCNC(=O)[C@H]1C[C@H]2C(=O)NCC(=O)N2[C@H]1c1cccc(OCCO)c1,-0.0421
12,NC(=O)NCC#Cc1ccc2c(c1)[C@]1(C(=O)N2)[C@H](C(=O)NC[C@H](O)c2ccccc2)[C@H]2C(=O)O[C@H](c3ccccc3)[C@H](c3ccccc3)N2[C@@H]1c1ccc(O)cc1,2
13,O=C1N(CCS(=O)(=O)c2ccccc2)Cc2ccccc2[C@H]2OC(c3ccc(OCCCO)cc3)=N[C@@]12CCS(=O)(=O)c1ccccc1,1.25
14,O=C1C2C=CC(C(O)c3ccc(F)cc3)N(Nc3ccccc3)C2C(=O)N1c1ccccc1 (stereo not given),0.691
15,CCOC(=O)C1=C[C@@H](CC)N(S(=O)(=O)c2ccc(C)cc2)[C@H]1c1ccccc1,1.07
16,COc1ccc(CCNC(=O)[C@@]2(c3ccc([N+](=O)[O-])cc3)CC(=O)N(CC34CC5CC(CC(C5)C3)C4)[C@@H]2c2ccc(CO)cc2)cc1,0.581
17,CCC[C@@H]1C=C(C(=O)O)[C@H](c2ccc(C)cc2)N1S(=O)(=O)c1ccc(C)cc1,0.665
18,[N-]=[N+]=NCc1ccccc1[C@H]1OC(c2ccc(OCCCO)cc2)=N[C@@]1(CCS(=O)(=O)c1ccccc1)C(=O)N1CCOCC1,2.58
19,O=C/C=C/c1ccc2c(c1)OCO2,-1.18
20,COc1ccc(C(O)C2C=CC3C(=O)N(C)C(=O)C3N2Nc2ccccc2)cc1OCc1ccccc1 (stereo not given),1.52
21,C=C(CCCC)/C(=C/C[C@H](OC(C)=O)c1ccc(CO)o1)c1cnc2ccccc2c1,0.229
22,COCCOC(=O)N1C(=O)[C@@]2(c3cc(C#CCCO)ccc31)[C@H](c1ccccc1OCCO)N1[C@H](c3ccccc3)[C@H](c3ccccc3)OC(=O)[C@H]1[C@@H]2C(=O)N1CCN(c2ncccn2)CC1,1.33
23,CCCCC(O)C1C=CC2C(=O)N(C3CCCCC3)C(=O)C2N1Nc1ccc(OC)cc1 (stereo not given),1.05
24,COCCOC(=O)N1C(=O)[C@@]2(c3cc(C#CCNC(N)=O)ccc31)[C@H](c1ccc(OCCO)cc1)N1[C@H](c3ccccc3)[C@H](c3ccccc3)OC(=O)[C@H]1[C@@H]2C(=O)N1CCc2cc(OC)c(OC)cc2C1,0.243
25,COc1ccc([Si](C)(C)[C@H]2[C@H](CC(=O)N(CCO)Cc3ccccc3)O[C@@]3(C(=O)N(Cc4cccc(N5CCC5=O)c4)c4ccccc43)[C@@H]2C)cc1,0.64
